The target of assay [1] is Lysosomal acid glucosylceramidase (Homo sapiens) (UniProt P04062). Put plainly: Glucocerebrosidase-p2 (AID 348; in the data active = potency below about 10 µM; note: potency is the fitted concentration of half-maximal effect). As to conditions: purified GBA, blue fluorogenic substrate, 40 min. Put shortly: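 Compounds titrated from 0.6 nM upwards against 0.2 nM enzyme in pH 5.9 citric acid/KH2PO4, taurocholate, tween-20; blue fluorogenic substrate 80 uM, 40 min room temperature, stopped and read Ex 365/Em 440 for AC50.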
Sequence of Lysosomal acid glucosylceramidase (Homo sapiens) (P04062 whole entry, looked up): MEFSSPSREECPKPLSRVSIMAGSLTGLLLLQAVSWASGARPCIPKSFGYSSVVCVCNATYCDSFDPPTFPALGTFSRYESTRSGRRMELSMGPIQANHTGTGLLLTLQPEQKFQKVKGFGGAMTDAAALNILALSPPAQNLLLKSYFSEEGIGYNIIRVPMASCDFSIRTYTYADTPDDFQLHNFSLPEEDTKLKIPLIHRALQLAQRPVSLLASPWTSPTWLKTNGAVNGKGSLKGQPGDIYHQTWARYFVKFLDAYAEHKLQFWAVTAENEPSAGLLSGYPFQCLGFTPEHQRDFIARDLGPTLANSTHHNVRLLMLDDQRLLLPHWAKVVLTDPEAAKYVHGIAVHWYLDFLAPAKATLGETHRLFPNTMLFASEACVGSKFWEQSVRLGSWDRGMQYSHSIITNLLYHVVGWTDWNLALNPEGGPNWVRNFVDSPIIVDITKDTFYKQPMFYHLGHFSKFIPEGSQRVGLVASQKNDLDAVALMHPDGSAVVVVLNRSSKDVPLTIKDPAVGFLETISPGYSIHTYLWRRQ

Assay [2] in a line: AP1 Signaling Pathway (AID 357). Note: % is set by controls: 0 for no effect and ±100 for the full control effect. The following applies: ME-180 AP-1-bla reporter, EGF-induced, beta-lactamase ratio, 5 h; at 7.69 µM (top of the series) unless noted. In short, it runs like this: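 Read-out was the 460nm/530nm emission ratio (excitation 405nm) after CCF4 loading for 2.5 hours at room temperature. Cells carried an AP-1-driven beta-lactamase reporter, were stimulated with EC50 EGF plus compound for 5 hours, and AC50 values came from titrations.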

Assay [3] concerns the target Cytochrome P450 1A2 (Homo sapiens) (UniProt P05177). Put plainly: p450-cyp1a2 (AID 410; calls by dose curve; note: potency is the fitted concentration of half-maximal effect). As to conditions: recombinant CYP1A2, luciferin-ME demethylation, luminescence; series mostly up to 11.4 µM. Put shortly: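 Human CYP1A2 (20nM) demethylated Luciferin-ME at its Km (100uM) in 100mM KPO4. After 10 min compound preincubation, NADPH regeneration ran the reaction 60 min at room temperature. Luciferin was read by luminescence, normalized to 57 uM furafylline.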

The nature of assay [4]: NFAT Signaling Pathway (AID 444).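 Note: carbachol stimulus at about its EC50 of 1 µM final; % is set by controls: 0 for no effect and ±100 for the full control effect.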 As to conditions: Jurkat NFAT-bla M1, carbachol, beta-lactamase ratio, 5 h; at 7.69 µM (top of the series) unless noted. In short, it runs like this: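 Jurkat cells with NFAT-driven β-lactamase reporter and co-expressed M1 receptor, stimulated with carbachol (final 1 uM, ~EC50), compound titration, 5 h at 37 °C. CCF4 loaded 1 h at RT; 460/530 nm ratio gave %activity and AC50.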

Assay [5] is described as follows: Stat Signaling Pathway (AID 446).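 Note: ME-180 cervical cancer cells given 40 pM IL-6 alongside compound; SIE-controlled beta-lactamase reporter measured as 460/530 nm FRET emission ratio; % is set by controls: 0 for no effect and ±100 for the full control effect.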 The following applies: ME-180 (cervical carcinoma) SIE beta-lactamase reporter, IL-6 stimulated, 5 h; at 7.69 µM (top of the series) unless noted. Put shortly:
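ME-180 SIE-bla cells; overnight plating; cpd + IL-6 40 pM, 5 h, 37 C; LiveBLAzer 2.5 h RT; 460/530 nm emission ratio. Normalized to 300 pM IL-6 and 125 nM JAK inhibitor controls.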

Assay [6] deals with Glucocorticoid receptor (Homo sapiens) (UniProt P04150). Put plainly: GR-GFP Redistribution (AID 450;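 active = compounds whose dose series gives a full or clear partial fitted curve of increased nuclear translocation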; note: potency is the fitted concentration of half-maximal effect). The following applies: U2OS GR-GFP nuclear translocation, laser cytometry, 2 h.
Sequence of Glucocorticoid receptor (Homo sapiens) (P04150 whole entry, looked up, the tested form may be a part): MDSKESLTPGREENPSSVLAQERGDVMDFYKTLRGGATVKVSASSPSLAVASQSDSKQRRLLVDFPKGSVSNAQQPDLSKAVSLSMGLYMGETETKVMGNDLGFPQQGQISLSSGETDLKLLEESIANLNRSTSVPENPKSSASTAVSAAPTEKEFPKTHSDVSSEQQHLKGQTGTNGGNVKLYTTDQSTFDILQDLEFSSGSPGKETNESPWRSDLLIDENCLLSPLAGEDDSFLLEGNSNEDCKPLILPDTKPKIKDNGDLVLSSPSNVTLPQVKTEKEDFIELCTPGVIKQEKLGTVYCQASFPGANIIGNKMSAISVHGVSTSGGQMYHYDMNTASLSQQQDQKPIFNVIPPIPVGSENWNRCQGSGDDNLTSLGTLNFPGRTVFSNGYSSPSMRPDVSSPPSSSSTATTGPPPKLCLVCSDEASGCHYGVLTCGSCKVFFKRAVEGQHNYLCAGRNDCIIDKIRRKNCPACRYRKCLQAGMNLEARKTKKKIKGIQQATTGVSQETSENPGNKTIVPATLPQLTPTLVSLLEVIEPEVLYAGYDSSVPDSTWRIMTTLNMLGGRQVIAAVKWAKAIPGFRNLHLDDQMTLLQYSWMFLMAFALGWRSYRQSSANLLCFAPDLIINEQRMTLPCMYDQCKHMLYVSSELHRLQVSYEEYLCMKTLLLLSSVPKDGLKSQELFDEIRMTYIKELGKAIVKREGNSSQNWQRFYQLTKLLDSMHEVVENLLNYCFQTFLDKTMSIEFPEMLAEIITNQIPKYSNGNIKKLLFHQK
Assay [7] has the same target. Put plainly: GR-EFC Redistribution (AID 451; calls by dose curve; note: potency is the fitted concentration of half-maximal effect). The following applies: CHO-K1 GR-EFC translocation, beta-gal luminescence, 2 h. Put shortly: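 CHO-K1 cells expressing nuclear EA and GR-ED fragments of b-gal; compounds titrated up to 46 uM final, 2 h at 37 C. GR nuclear translocation read as complemented b-gal luminescence after 1 h RT detection.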
The target of assay [8] is Mitogen-activated protein kinase 10 (Mus musculus) (UniProt Q61831). Put plainly: JNK3 AlphaScreen Assay (AID 530).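 Note: kinase came from lysate of stimulated human HepG2 cells; signal reports phosphorylation of biotinylated GST-cJun 1-79 at Ser73 with 10 µM ATP; % is set by controls: 0 for no effect and ±100 for the full control effect.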 The following applies: JNK3 lysate, c-Jun phosphorylation; series mostly up to 11.4 µM. Put shortly: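 qHTS format: compounds tested as titrations against IL-1beta/TNF-alpha-activated HepG2 lysate JNK3 with biotin-GST-cJun substrate and 10 uM ATP at room temperature. Loss of anti-phospho-cJun AlphaScreen signal indicates inhibition.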
(Bead proximity is the source of the signal in Alpha formats.)

The target of assay [9] is 3',5'-cyclic-AMP phosphodiesterase 4B (Homo sapiens) (UniProt Q07343). Put plainly: qHTS Assay for Inhibitors of PDE-IV (AID 607; active = well fitted activation curve with a large enough effect in the main read-out, with a control signal flat, not every such curve was filed as active; note: % of control where 0% means no effect). As to conditions: HEK293 ACTOne CNG channel cells, membrane potential fluorescence; series mostly up to 22.9 µM. Put shortly:
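ACTOne HEK293 cells carry a modified cAMP-gated CNG channel and express endogenous PDE4; plated 1000 cells/well, compounds up to 22.9 uM final. Membrane-potential dye fluorescence (ex 535/em 590) was read; parental cells received 10 uM forskolin + 100 uM RO 20-1724.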
A general note: Quantitative high-throughput screening tests each substance at several concentrations.

In assay [10] the target is Cytochrome P450 3A4 (Homo sapiens) (UniProt P08684). Put plainly: qHTS Assay for Activators of Cytochrome P450 3A4 (AID 885; active = well fitted curve in the direction sought with a large enough effect; an effect the other way counts as inactive or inconclusive; note: nearly all actives have a fitted effect of over 65% in size). The following applies: recombinant CYP3A4, Luciferin-PPXE luminescence, 60 min; series mostly up to 11.4 µM. In short, it runs like this:
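20nM CYP3A4 + 25uM Luciferin-PPXE (=KM), 200mM KPO4; cpd 10 min RT; NADPH regen, 60 min RT; stop w/ detection buffer, 20 min; luminescence. Normalized to 57 uM ketoconazole.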

Assay [11] has the same target. Put plainly: qHTS Assay for Inhibitors and Substrates of Cytochrome P450 3A4 (AID 884; active = well fitted curve in the direction sought with a large enough effect; an effect the other way counts as inactive or inconclusive; note: potency is the fitted concentration of half-maximal effect; nearly all actives have a fitted effect of over 50% in size). The following applies: recombinant CYP3A4, Luciferin-PPXE luminescence; series mostly up to 57.1 µM. Put shortly: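 20 nM human CYP3A4 with 25 uM Luciferin-PPXE (at KM) in 200 mM KPO4, preincubated 10 min with compound; NADPH regeneration started a 60 min RT reaction. Luciferin detected by luminescence, normalized to 57 uM ketoconazole as full inhibition.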

Assay [12] concerns the target Cytochrome P450 2C19 (Homo sapiens) (UniProt P33261). Put plainly: qHTS Assay for Inhibitors and Substrates of Cytochrome P450 2C19 (AID 899; active = well fitted curve in the direction sought with a large enough effect; an effect the other way counts as inactive or inconclusive; note: potency is the fitted concentration of half-maximal effect; nearly all actives have a fitted effect of over 60% in size). As to conditions: recombinant CYP2C19, luciferin-H EGE luminescence; series mostly up to 11.4 µM. Put shortly: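 Signal comes from luciferase acting on luciferin released by CYP2C19-mediated hydroxylation of Luciferin-H EGE, 10uM (KM). Assay mix: 5nM enzyme, 50mM KPO4; 60 min at 37C with NADPH regeneration. Data normalized against 57uM ketoconazole.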

Assay [13] in a line: Confirmation and Secondary Assay for Modulators of Hemoglobin Beta Chain Splicing at IVS2 654 locus (AID 910; active = well fitted curve in the direction sought with a large enough effect; an effect the other way counts as inactive or inconclusive;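 note: HeLa cells stably carrying EGFP split by mutant beta-globin IVS2-654 intron; % of control where 0% means no effect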). As to conditions: HeLa EGFP-654 splicing reporter, GFP fluorescence, 48 h; series mostly up to 38.3 µM. Put shortly: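 HeLa cells stably expressing EGFP interrupted by β-globin IVS2-654 intron, seeded overnight in Opti-MEM/2% FCS, then treated 2 days at 37 °C. Restored splicing read as total peak GFP intensity per well by laser scanning cytometry (488 nm excitation, 500–520 nm emission); 500 nM antisense PNA as control.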

Assay [14] in a line: Confirmation and Secondary Assay for Modulators of Hemoglobin Beta Chain Splicing at IVS2 705 locus (AID 930; active = well fitted curve in the direction sought with a large enough effect; an effect the other way counts as inactive or inconclusive;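 note: HeLa cells stably expressing the EGFP-705 splicing reporter; GFP fluorescence per well restored by corrected splicing of the IVS2-705 intron in EGFP; % of control where 0% means no effect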). The following applies: HeLa EGFP-705 splicing reporter, GFP fluorescence, 48 h; series mostly up to 38.3 µM. In short, it runs like this:
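Per-well GFP, captured at 1 x 8 µm resolution with 488 nm excitation, served as the read-out for HeLa EGFP-705 cells incubated 2 days with test compound versus DMSO.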

SMILES strings stand for the structures. Unmarked numbers belong to inactive results. Results filed as inconclusive are left out. Activity calls are given as the source filed them. Unless noted, calls come from the whole dose curve; as a rule, active = well fitted curve in either direction with a large enough effect (not every such curve was filed as active); inconclusive = small, poorly fitted or top-dose-only effect, or another doubt; inactive = flat fitted curve, though single readings scatter.

Sequence of 3',5'-cyclic-AMP phosphodiesterase 4B (Homo sapiens) (Q07343 whole entry, looked up): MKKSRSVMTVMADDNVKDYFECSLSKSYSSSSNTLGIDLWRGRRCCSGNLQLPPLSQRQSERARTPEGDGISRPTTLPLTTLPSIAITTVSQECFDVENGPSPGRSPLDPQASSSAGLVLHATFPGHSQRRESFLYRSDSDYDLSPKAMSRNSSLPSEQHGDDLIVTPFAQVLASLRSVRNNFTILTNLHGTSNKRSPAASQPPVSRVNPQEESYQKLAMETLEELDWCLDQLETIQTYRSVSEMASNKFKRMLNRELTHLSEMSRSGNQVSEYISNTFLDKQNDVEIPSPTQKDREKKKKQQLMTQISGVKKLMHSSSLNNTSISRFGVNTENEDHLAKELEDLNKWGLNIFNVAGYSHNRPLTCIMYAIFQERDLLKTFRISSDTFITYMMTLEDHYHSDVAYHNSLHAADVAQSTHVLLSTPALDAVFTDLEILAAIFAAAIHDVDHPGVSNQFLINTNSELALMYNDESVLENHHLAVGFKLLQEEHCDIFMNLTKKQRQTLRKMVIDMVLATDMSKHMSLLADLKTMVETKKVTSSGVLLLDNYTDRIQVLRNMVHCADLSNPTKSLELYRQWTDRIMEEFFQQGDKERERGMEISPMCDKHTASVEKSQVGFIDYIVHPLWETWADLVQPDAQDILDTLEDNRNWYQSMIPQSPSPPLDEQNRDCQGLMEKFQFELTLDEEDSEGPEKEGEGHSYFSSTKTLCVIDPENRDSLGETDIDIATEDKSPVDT
Sequence of Cytochrome P450 1A2 (Homo sapiens) (P05177 whole entry, looked up): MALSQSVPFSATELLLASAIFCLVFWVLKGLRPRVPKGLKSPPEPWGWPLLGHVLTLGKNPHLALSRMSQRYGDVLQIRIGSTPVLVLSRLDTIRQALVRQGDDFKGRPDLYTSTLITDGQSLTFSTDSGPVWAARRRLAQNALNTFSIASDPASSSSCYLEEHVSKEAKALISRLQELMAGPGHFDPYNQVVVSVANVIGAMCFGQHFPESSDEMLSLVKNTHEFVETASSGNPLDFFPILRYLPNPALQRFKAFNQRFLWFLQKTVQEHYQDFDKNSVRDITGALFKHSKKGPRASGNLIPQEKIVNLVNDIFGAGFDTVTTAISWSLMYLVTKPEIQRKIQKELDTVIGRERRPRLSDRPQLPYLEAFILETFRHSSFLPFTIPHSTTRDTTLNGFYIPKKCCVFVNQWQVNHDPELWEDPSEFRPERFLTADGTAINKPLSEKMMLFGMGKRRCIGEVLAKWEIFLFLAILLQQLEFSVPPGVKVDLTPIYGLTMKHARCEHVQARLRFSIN
Sequence of Cytochrome P450 3A4 (Homo sapiens) (P08684 whole entry, looked up): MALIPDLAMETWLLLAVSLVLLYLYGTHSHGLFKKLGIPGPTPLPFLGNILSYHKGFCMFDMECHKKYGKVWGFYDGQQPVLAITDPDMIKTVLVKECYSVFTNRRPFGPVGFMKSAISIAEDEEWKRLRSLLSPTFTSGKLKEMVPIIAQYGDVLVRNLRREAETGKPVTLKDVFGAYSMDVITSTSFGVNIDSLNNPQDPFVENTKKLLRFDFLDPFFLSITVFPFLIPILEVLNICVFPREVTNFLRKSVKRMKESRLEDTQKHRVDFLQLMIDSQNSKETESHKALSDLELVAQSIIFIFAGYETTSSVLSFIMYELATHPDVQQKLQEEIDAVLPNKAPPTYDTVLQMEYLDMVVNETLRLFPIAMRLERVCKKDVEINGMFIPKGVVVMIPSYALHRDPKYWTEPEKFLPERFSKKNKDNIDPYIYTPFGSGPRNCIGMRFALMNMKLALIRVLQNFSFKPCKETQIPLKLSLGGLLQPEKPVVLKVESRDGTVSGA
Sequence of Cytochrome P450 2C19 (Homo sapiens) (P33261 whole entry, looked up): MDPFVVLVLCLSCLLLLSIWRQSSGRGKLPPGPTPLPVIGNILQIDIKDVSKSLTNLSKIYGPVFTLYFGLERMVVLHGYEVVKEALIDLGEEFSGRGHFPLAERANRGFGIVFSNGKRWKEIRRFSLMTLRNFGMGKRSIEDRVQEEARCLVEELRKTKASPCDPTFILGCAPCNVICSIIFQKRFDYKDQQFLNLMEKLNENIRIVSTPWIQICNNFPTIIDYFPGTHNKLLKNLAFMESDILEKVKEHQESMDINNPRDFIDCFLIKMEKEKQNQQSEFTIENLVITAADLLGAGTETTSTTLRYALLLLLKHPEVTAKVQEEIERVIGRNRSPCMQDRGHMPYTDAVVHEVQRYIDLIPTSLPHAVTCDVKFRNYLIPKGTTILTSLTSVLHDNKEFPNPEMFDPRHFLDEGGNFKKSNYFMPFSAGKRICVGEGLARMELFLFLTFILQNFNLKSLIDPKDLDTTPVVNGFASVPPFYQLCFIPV

As for `C[C@@H]1Oc2ccc(C(=O)C[C@@H](C(=O)O)c3ccc4c(c3)OCO4)cc2O1`, the Potency in [1] is greater than 11.4 µM; in assay [3], 0.794 µM (active); in assay [6], greater than 46 µM; in assay [7], greater than 9.22 µM. The activity change, negative = inhibition in assay [2] is 1.87%; in assay [4], -10.8%. In [5], the activity, negative = inhibition is -5.57%. Moreover, the Potency result in assay [8], in [9] and in assay [10] was “inactive” in each case.
Turning to `Cc1ccc(-c2nnc(-c3ccc4ccccc4c3)o2)cc1`, the Potency in assay [1] was greater than 11.4 µM; in [3], 0.631 µM (active); in [6], greater than 46 µM; in [7], greater than 9.22 µM. Moreover, the values for the activity change, negative = inhibition in assay [2] and in [4] were 13.5% and -21%, respectively. In assay [5], the activity, negative = inhibition is 14.3%. Further, the Potency result in [8], in [9] and in assay [10] was “inactive” each time.
For the compound `Nc1nc(SCc2ccccc2[N+](=O)[O-])c2[nH]cnc2n1`, the Potency in [1] is greater than 11.4 µM; in [3], 5.01 µM (active); in [6], greater than 46 µM; in [7], greater than 9.22 µM; in [11], 3.16 µM (active). Moreover, the activity change, negative = inhibition is -3.57% in assay [2] and 14.4% in assay [4]. For the same compound, in assay [5], the activity, negative = inhibition was -8.39%. For the same compound, the Potency entry in [8], in assay [9] and in assay [10] was “inactive” in each case.
With `O[C@@H](C1=C/C(=C\c2ccncc2)c2ccccc21)c1ccncc1`, the Potency in assay [1] was greater than 11.4 µM; in assay [3], 0.1 µM (active); in assay [6], greater than 46 µM; in [7], greater than 9.22 µM; in assay [11], 0.794 µM (active); in [12] it was 0.158 µM (active). For the same compound, the activity change, negative = inhibition was 6.34% in assay [2] and -26.9% in assay [4]. For the same compound, the activity, negative = inhibition in assay [5] is -15.9%. Further, the Potency result in [8], in assay [9] and in assay [10] was “inactive” each time.
Turning to `COc1ccc(C=Nc2c(O)ccc3ccccc23)cc1OC`, the Potency is greater than 11.4 µM in [1], 0.251 µM (active) in [3], greater than 46 µM in assay [6] and greater than 9.22 µM in assay [7]. Further, the activity change, negative = inhibition in assay [2] was -0.822%; in [4], 9.83%. For the same compound, the activity, negative = inhibition in [5] is -1.67%. Moreover, the Potency entry in [8], in assay [9] and in assay [10] was “inactive” each time.
Take `COc1ccc(Oc2ncc3nc(C)c(=O)n(-c4ccc(OC)cc4)c3n2)cc1`: the Potency in assay [1] was greater than 11.4 µM; in assay [3], 15.8 µM (active); in [6] it was greater than 9.22 µM; in assay [7] it was greater than 46 µM; in assay [11], 3.98 µM (active). Moreover, the activity change, negative = inhibition is -21.8% in [2] and -15.1% in [4]. In assay [5], the activity, negative = inhibition was -16.4%. The Potency entry in [8], in [9] and in [10] was “inactive” in each case.
Regarding `Cc1cnc(CNc2nc(-c3cccnc3)nc3ccccc23)cn1`, the Potency is greater than 11.4 µM in assay [1]; 2.51 µM (active) in assay [3]; greater than 46 µM in [6]; greater than 46 µM in assay [7]; 3.98 µM (active) in assay [11]. Also, the activity change, negative = inhibition was -11.8% in assay [2] and 0.457% in [4]. Moreover, the activity, negative = inhibition in assay [5] is -9.76%. Moreover, the Potency result in [8], in [9] and in assay [10] was “inactive” throughout. For the same compound, the compound was classed as inactive in assay [13] and in [14].

These data come from PubChem BioAssay (NCATS).
